This is a sample that favours compounds with a hit; in the whole collection about 0.5% have one here.
E coli growth-1 = counter-screen for AddAB inhibitors: E. coli growth inhibition. E. coli V3065 growth, OD600 absorbance, 18 h. inhibition, % at 11.9 µM. actives 0.27% (n = 330,000);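 active = inhibition above the campaign's mean inhibition across all tested compounds plus 3 SD, cut at about 9.9% in these data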;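 note: uninfected addAB+ strain grown without phage in ampicillin broth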
phage Ecoli inh = E. coli growth loss with phage present; growth absorbance; inhibition, % at 11.9 µM; actives 0.26% (n = 360,000); in the data active = inhibition above about 11%
AddAB inh = less growth of phage-infected E. coli with AddAB; actives 0.29% (n = 330,000); inhibition, % at 11.9 µM; E. coli expressing H. pylori AddAB, absorbance growth; in the data active = inhibition above about 12%
Tat transport = blocks Tat-dependent protein export in E. coli; E. coli MC4100 TorA-mCherry Tat export, fluorescence; inhibition, % at 10 µM; actives 0.036% (n = 340,000); AID 488895;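 active = mean replicate inhibition at least 50% and at least half of replicates individually reaching 50%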;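 note: exported cargo escapes ClpAP degradation while cytoplasmic cargo is degraded and loses fluorescence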
E coli growth-2 = inhibitors of Escherichia coli growth. OD600, 23 h; stronger effect = lower value. OD600 absorbance (concentration not given with the values). actives 0.21% (n = 330,000). AID 1053175;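 active = OD600 absorbance below the run mean of sample wells minus 3.6 SD, in any replicate, cut at about 0.56 in these data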
RecBCD conf = growth loss of phage-infected V66 E. coli, RecBCD confirmation screen. inhibition, % at 11.9 µM. E. coli V66 + T4 2- phage, growth OD. actives 45% (n = 890). AID 651982. shares compounds with phage Ecoli inh;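 active = mean inhibition over triplicates exceeding the hit threshold derived in the original primary screen, cut at about 11% in these data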
Ecoli viability = counter-screen for RecBCD inhibitors: inhibitors of bacterial viability | AID 651983 | inhibition, % at 11.9 µM | shares compounds with phage Ecoli inh | actives 29% (n = 890) | E. coli viability, absorbance (OD) growth; in the data active = inhibition above about 20%;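 note: E. coli strain V66 grown with compound alone and no phage infection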
AddAB counter = growth loss of phage-infected AddAB E. coli, RecBCD counter-screen | shares compounds with phage Ecoli inh | E. coli expressing H. pylori AddAB + T4 phage, OD growth; gene 2 mutant T4, recBCD-deleted host | inhibition, % at 11.9 µM | actives 45% (n = 890);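 active = mean inhibition above the solvent-only control wells' mean plus 3 SD, cut at about 22% in these data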;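 note: higher means less bacterial growth from phage killing when AddAB is blocked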
Of the large screens only hits and unclear results are named; the others gave an inactive call (follow-up assays come after a bar, where shown).

C=CCN=c1scc(-c2ccco2)n1/N=C/c1ccc(O)c(O)c1O	phage Ecoli inh 11 (no result: E coli growth-2) | RecBCD conf inactive | Ecoli viability inactive | AddAB counter inactive
Cn1ccnc1SCC(=O)c1ccc(O)cc1	none
CN(C)C(=O)/C(=C/c1ccc(-c2cccc([N+](=O)[O-])c2)o1)NC(=O)c1ccccc1	phage Ecoli inh 19 | RecBCD conf inactive | Ecoli viability inactive | AddAB counter inactive
CCC1OC(=O)C(C)C(OC2C[C@@](C)(OC)C(O)C(C)O2)C(C)C(O[C@@H]2OC(C)CC(N(C)C)C2O)[C@](C)(O)CC(C)C(=NOCOCCOC)C(C)C(O)[C@]1(C)O (some centres not stated)	E coli growth-1 10.0, phage Ecoli inh 12 (no result: E coli growth-2) | RecBCD conf inactive | Ecoli viability inactive | AddAB counter inactive
NC(=NOS(=O)(=O)c1ccccc1)c1ccncc1	none (no result: E coli growth-1, phage Ecoli inh, AddAB inh, Tat transport)
CCC(=O)NC(c1cc(Cl)c2cccnc2c1O)C1CC1 (configuration not stated)	E coli growth-1 11, phage Ecoli inh 14 | RecBCD conf inactive | Ecoli viability inactive | AddAB counter inactive
COc1ccc(C(NC(C)=O)c2cc(Cl)c3cccnc3c2O)cc1 (configuration not stated)	E coli growth-1 20, phage Ecoli inh 14 | RecBCD conf inactive | Ecoli viability inactive | AddAB counter inactive
CCOc1cc(C2Nc3cccc4cccc(c34)N2)ccc1O	none (no result: phage Ecoli inh)
C/C(C=NN1CCN(c2ccccn2)CC1)=C\c1ccccc1	none (no result: E coli growth-1, phage Ecoli inh, AddAB inh, Tat transport)
C=C(C)C(=O)Nc1cccc(C2=NOC3(C2)CC(C(N)=O)N(C(=O)CCCCC)C3)c1 (configuration not stated)	none (no result: E coli growth-1, phage Ecoli inh, AddAB inh, Tat transport)
O=C(NC(c1ccc(Cl)cc1)c1cc(Cl)c2cccnc2c1O)c1cccnc1 (configuration not stated)	none (no result: E coli growth-2)
Cc1cc(=O)[nH]c(N=N/C(=N/Nc2ccc(O)cc2)c2ccccc2)n1	phage Ecoli inh 21 (no result: E coli growth-2) | RecBCD conf 19 | Ecoli viability inactive | AddAB counter 79
CCN(CC)c1ccc(/C=N/Nc2nc3ccccc3[nH]2)c(O)c1	phage Ecoli inh 15 (no result: E coli growth-2) | RecBCD conf inactive | Ecoli viability inactive | AddAB counter inactive
C#CCOCCOCCOCCNc1nc(N2CCN(C(=O)C(C)n3cc(CCCN=C(N)N)nn3)CC2)nc(N2CCN(C(=O)C(C(C)CC)n3cc(CCCCN)nn3)CC2)n1 (configuration not stated)	none (no result: E coli growth-1, phage Ecoli inh, AddAB inh, Tat transport)
Cc1ccc(/C=C/C(=O)c2c(C)nc3ccccn23)cc1	phage Ecoli inh 12 | RecBCD conf inactive | Ecoli viability inactive | AddAB counter inactive
CCCCC(=O)NC(c1ccc(Cl)cc1Cl)c1ccc2cccnc2c1O (configuration not stated)	phage Ecoli inh 19 (no result: E coli growth-1, AddAB inh, E coli growth-2) | RecBCD conf 13 | Ecoli viability inactive | AddAB counter 31
N/C(=N\OC(=O)Nc1ccccc1)c1ncc([N+](=O)[O-])s1	none (no result: E coli growth-2)
Cc1cc(NC(c2cccnc2)c2ccc3cccnc3c2O)no1 (configuration not stated)	phage Ecoli inh 13 | RecBCD conf inactive | Ecoli viability inactive | AddAB counter inactive
Cc1ccccc1Cn1c(CN2CCN(C(=O)c3ccco3)CC2)nc2c1c(=O)n(C)c(=O)n2C	phage Ecoli inh 97 | RecBCD conf inactive | Ecoli viability inactive | AddAB counter inactive
O=C1c2cc(Cl)ccc2-c2c(O)cc(Cl)cc21	phage Ecoli inh 13 (no result: E coli growth-1, AddAB inh) | RecBCD conf inactive | Ecoli viability inactive | AddAB counter inactive
CC(=O)NC(c1ccc(N(C)C)cc1)c1cc(Cl)c2cccnc2c1O (configuration not stated)	phage Ecoli inh 19 (no result: E coli growth-1, AddAB inh, Tat transport, E coli growth-2) | RecBCD conf inactive | Ecoli viability inactive | AddAB counter 22
CN1CCSc2ccc(C(=O)Nc3ccc(Cl)cc3)cc21	phage Ecoli inh 100 (no result: E coli growth-2) | RecBCD conf inactive | Ecoli viability inactive | AddAB counter inactive
O=c1cc2oc3cc(O)c(O)cc3c(-c3ccccc3O)c-2cc1O	none (no result: E coli growth-1, phage Ecoli inh, AddAB inh)
COc1cc(C(=O)NN=Cc2ccccc2)c([N+](=O)[O-])c(OC)c1OC	none (no result: E coli growth-1, phage Ecoli inh, AddAB inh, Tat transport)
COc1cccc(-c2cnc(C(O)c3ccc(F)c(C)c3)[nH]2)c1 (configuration not stated)	phage Ecoli inh 12 (no result: E coli growth-1, AddAB inh, Tat transport, E coli growth-2) | RecBCD conf inactive | Ecoli viability inactive | AddAB counter inactive
Fc1ccccc1CNC(=S)Nc1cccc(C(F)(F)F)c1	phage Ecoli inh 11 | RecBCD conf inactive | Ecoli viability inactive | AddAB counter inactive
O=C(Nc1ccccc1)C1=CC(c2coc3ccccc3c2=O)CC(OCc2ccc(CO)cc2)O1 (configuration not stated)	none (no result: E coli growth-1, phage Ecoli inh, AddAB inh, Tat transport)
Oc1c(C(Nc2nccs2)c2ccc(C(F)(F)F)cc2)ccc2cccnc12 (configuration not stated)	none (no result: E coli growth-1, AddAB inh)
CCCC(=O)NC(c1ccc(OC)c(OC)c1)c1cc(Cl)c2cccnc2c1O (configuration not stated)	E coli growth-1 11, phage Ecoli inh 14 | RecBCD conf inactive | Ecoli viability inactive | AddAB counter inactive
Oc1c(C(Nc2cccc(C(F)(F)F)c2)c2cccnc2)ccc2cccnc12 (configuration not stated)	phage Ecoli inh 12 | RecBCD conf inactive | Ecoli viability inactive | AddAB counter inactive
CC(C)Cc1ccc(CN2CCCC(NC(=O)c3ccnn3C)C2)cc1 (configuration not stated)	none
CCN1CCN(c2ccc(NC(=O)c3ccc([N+](=O)[O-])o3)cc2Cl)CC1	phage Ecoli inh 21 (no result: E coli growth-1, AddAB inh) | RecBCD conf 16 | Ecoli viability inactive | AddAB counter 102
CCN1C(=O)C2C(c3ccc(-c4ccc(Cl)c(Cl)c4)c(OC)c3)N3CCCC[C@@]3(C(=O)OC)C2C1=O (some centres not stated)	none (no result: E coli growth-1, phage Ecoli inh, AddAB inh, Tat transport)
COC(=O)/C=C1/S/C(=N/N=Cc2ccco2)NC1=O	none (no result: E coli growth-1, phage Ecoli inh, AddAB inh, Tat transport)
CON=Cc1c(C(=O)OC)nn(-c2ccccc2)c1Cl	none (no result: E coli growth-1, phage Ecoli inh, AddAB inh, Tat transport)
CCc1cc(OCCN(C)C)ccc1Cl	none
Nc1nc(N)c2cc(Sc3cccc(C(F)(F)F)c3)ccc2n1	phage Ecoli inh 61 (no result: E coli growth-1, AddAB inh, Tat transport, E coli growth-2) | RecBCD conf 67 | Ecoli viability 58 | AddAB counter 86
C[C@@H]1CN(c2c(F)c(F)c3c(=O)c(C(=O)O)cn(C4CC4)c3c2F)C[C@H](C)N1	phage Ecoli inh 98, Tat transport 68, E coli growth-2 0.067 (no result: E coli growth-1, AddAB inh) | RecBCD conf 103 | Ecoli viability 105 | AddAB counter 104
CCn1cc(C(=O)NCC(C)C)c(=O)c2cc(F)c(N3CCN(C(=O)c4ccco4)CC3)cc21	none

Compound activity from PubChem BioAssay.
